From PubChem
BoNT A protease = inhibitors of Botulinum neurotoxin A light chain protease; multiplex microsphere protease substrate cleavage, flow cytometry; inhibition, % at 10 µM; 360,000 compounds, 0.17% hits; AID 588499; further: plate controls were buffer without enzyme for full effect and enzyme alone for no effect
BoNT-F LC inh = inhibitors of Botulinum neurotoxin F light chain protease | Multiplex microsphere protease cleavage assay, flow cytometry | inhibition, % at 10 µM | 360,000 compounds, 0.22% hits | AID 588497; in the data active means inhibition above about 35%, passing the limit was not always enough; inconclusive means no clear call, values can overlap the other calls; further: plate controls were buffer without enzyme for full effect and enzyme alone for no effect
PfHsp40 yeast = compounds rescuing yeast from Plasmodium falciparum HSP40 toxicity; growth rescue, % at 12.5 µM; 340,000 compounds, 0.68% hits; AID 504582; S. cerevisiae expressing PfHsp40, growth rescue, ATP luminescence; in the data active means growth rescue above about 28%, passing the limit was not always enough; inconclusive means no clear call, values can overlap the other calls;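 further: yeast W303a lacking pdr1 and pdr3 grown in galactose medium; growth measured after three days at 30 °C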
Autofluor counter = counter-screen for toxin protease inhibitors: compound fluorescence; compound autofluorescence counterscreen, microsphere flow cytometry; hits give high values; fluorescence intensity (no concentration beside the values); 360,000 compounds, 3.1% hits; in the data active means fluorescence intensity above about 16000; inconclusive means no clear call, values can overlap the other calls
Anthrax LF prot = blocks Bacillus anthracis lethal factor protease. multiplex microsphere protease cleavage assay, LF. inhibition, % at 10 µM. 360,000 compounds, 0.12% hits; further: plate controls were buffer without enzyme for full effect and enzyme alone for no effect
MazF activator = activators of E. coli MazEF toxin-antitoxin RNase | FAM/BHQ RNA-DNA oligo cleavage fluorescence, 5 h | activation, % at 20 µM | P0AE70 | 350,000 compounds, 0.32% hits; in the data active means activation above about 50%
Target sequence (P0AE70 whole entry, looked up): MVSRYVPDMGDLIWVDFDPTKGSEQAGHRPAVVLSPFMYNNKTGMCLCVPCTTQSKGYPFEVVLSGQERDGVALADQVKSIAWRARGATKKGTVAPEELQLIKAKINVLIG
* hit, by the source's call; ? = inconclusive; · = no result shown. The list is not random: actives were taken first. Their share in the collection is about 4.3%. Unless noted, no stated cut-off is given here; in the data, active means inhibition above about 30%; inconclusive means no clear call, values can overlap the other calls; inactive means below that.

SMILES	BoNT A protease	BoNT-F LC inh	PfHsp40 yeast	Autofluor counter	Anthrax LF prot	MazF activator
CCCCOc1ccc(C(=O)Nc2cccc(-n3cnnn3)c2)cc1OC	0	-2	0	6059	1	-3
O=C(CN(CCc1ccccc1)C(=O)CN1C(=O)COc2ccccc21)NCc1ccco1	1	2	1	23028*	0	0
O=C1NC(=O)N2CCSC2(Cc2ccccc2)N1 (stereo unspecified)	-1	11	20	5328	-6	-20
Cc1nc2ccccc2n1CC(=O)NN	0	2	-1	2240	-2	-10
CC(C)(C)NC(=O)NC(=O)CN1CCN(c2cccc(Cl)c2)CC1	-1	-13	-2	5561	-4	1
COC(C[C@H]1O[C@H]1[C@@H](O)[C@@H](C)OCc1ccccc1)OC	0	1	-3	4339	-3	5
COc1ccccc1CC(=O)Nc1ccc(-c2noc(COc3ccc(Cl)c(C)c3)n2)cc1	?	4	-1	21393*	0	-3
COC(=O)c1ccc(C)c(NC(=O)c2nn(C)c(=O)c3ccccc23)c1	?	1	1	22678*	-4	4
O=S(=O)(Nc1ncccc1O)c1ccc(Cl)cc1	?	-3	0	23828*	-1	0
CCOc1cc2[nH]c(=S)n(Cc3ccc(C)o3)c(=O)c2cc1OCC	?	-5	0	17111*	-5	9
CCOc1ccc(-c2nc(CS(=O)(=O)CC(=O)NCc3ccc(F)cc3)c(C)o2)cc1	0	-7	0	5419	0	3
CC1=CCC(C(=O)O)(C(=O)N/N=C/c2cccs2)C(c2ccc([N+](=O)[O-])cc2)C1 (stereo unspecified)	3	4	1	21132*	-5	-1
CC(=O)c1ccc(OCC(=O)OCc2cc(-c3ccco3)on2)cc1	-1	2	-1	4096	2	-6
CCOC(=O)C(C)n1cnc2c(nnn2Cc2ccc(C)cc2)c1=O (stereo unspecified)	?	0	-1	20875*	0	-16
COc1cc(-c2nn3c(-c4ccccc4)nnc3s2)cc(OC)c1OC	·	·	0	·	·	3
c1ccc2c(c1)OCCOCCOc1ccccc1OCCOCCO2	0	-10	2	2039	-1	12
O=C(O)COc1ccccc1/C=N/NC(=O)CN1CCN(Cc2ccc(Cl)cc2)CC1	-1	-4	1	4589	-1	6
COc1ccc(NC(=O)c2ccccc2NC(=O)COc2ccccc2)cc1	0	-7	-1	4724	5	-7
COc1ccccc1NC(=O)CCSCCC(=O)Nc1ccccc1OC	1	-7	45*	2534	-2	4
COC(=O)c1cc(OC)c(OC)cc1NC(=S)N1CCC(C(N)=O)CC1	-4	-6	0	17588*	-3	-6
O=c1[nH]c2cc3c(cc2cc1C(c1nnnn1C1CCCCC1)N1CCSCC1)OCCO3 (stereo unspecified)	3	0	1	22680*	6	-22
CCOC(=O)c1[nH]c(C)c(/C(O)=C2\C(=O)C(=O)N(CCN(C)C)C2c2ccc(C)o2)c1C (stereo unspecified)	-4	-3	-1	21142*	-1	5
COc1ccc(S(=O)(=O)NCc2ccccc2)cc1	-5	-9	0	21265*	-2	9
COc1ccc(CN(C)CC(=O)Nc2ccc(Cl)cc2F)c(OC)c1	·	·	·	·	·	-8
O=C(COC(=O)Cc1ccccc1)NC12CC3CC(CC(C3)C1)C2	-1	-40	-1	3584	-2	-1
Cc1ccccc1OC(=O)C1C(c2ccccc2)C(C(=O)O)C1c1ccccc1 (stereo unspecified)	6	12	0	20251*	3	3
COC(=O)c1cccc(NC(=O)Cn2cnc3ccccc3c2=O)c1	1	6	0	5861	-2	-2
COc1ccc(N2C(=O)CCC2=O)cc1	?	5	-1	20610*	-2	2
CCNC(=S)NNC(=O)c1cc(-c2cc(C)ccc2C)nc2ccccc12	1	3	15	19654*	-1	3
Cn1c(=O)c2c(nc(Br)n2Cc2ccc3ccccc3c2)n(C)c1=O	?	5	3	20690*	-2	9
